Test results published in PubChem BioAssay AID709 (SRMLSC, 2007).
Out of some 65,000 compounds screened, about 3,600 (5.5%) were called active. The sample holds actives, similar compounds and a random draw of the others, so the mix is not that of the screen. Unmarked numbers belong to inactive results.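 Rule for the calls: active = at 10 µM, mean starting fluorescence two-fold or more over control wells; inactive = the rest.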

assay: intrinsic fluorescence of library compounds, ex339/em460 – biochemical, MLSMR library, data from DPM-DC assay, artefact control, profiling panel (AID 709); conditions: compound autofluorescence, ex339/em460 nm, NADH buffer; at 10 µM; hits give high values; 1 = no-compound wells, NADH background;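 note: signal is the first read of a kinetic run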

Compound	fluorescence fold increase
CSCCC(NC(N)=O)C(=O)N(C)CC(=O)Nc1ccc(C)cc1 (stereo not given)	0.91
COc1ccc(-c2ccc(-c3noc(-c4ccncc4)n3)c(OC)n2)cc1	3 (active)
O=C(NC12CC3CC(CC(C3)C1)C2)N1CCCC(CO)C1 (stereo not given)	1.11
Cc1ccccc1N1C(=O)C2ON(c3ccccc3)C(c3ccncc3)C2C1=O (stereo not given)	1.04
CN1c2ccccc2-c2nc3ccccc3n2C1c1ccco1 (stereo not given)	2.31 (active)
Cc1cc(=O)n(C)c(=O)n1CCCNc1ccccc1	1.05
Cc1ccc(OCC(=O)Nc2ccc(-c3nnc(-c4ccco4)o3)cc2)cc1	1.37
Cc1ccccc1NC(=O)Cc1nnc(SCC(=O)N2CCN(c3ccccc3)CC2)n1C	1
CNC(=O)Nc1cc(C(C)(C)C)no1	1.07
O=S(=O)(NCCNS(=O)(=O)c1ccccc1)c1ccccc1	1.04
CC1CCN(c2oc(-c3ccccc3F)nc2C#N)CC1	2.45 (active)
CC(C)CCNC(=O)C1CCCN(S(=O)(=O)c2ccc(F)cc2)C1 (stereo not given)	1.06
Cc1ccc(C(C(=O)NCc2ccco2)N(CC2CCCO2)C(=O)Cn2nnc3ccccc32)cc1 (stereo not given)	0.88
Cc1ccc(Cn2c(NC(=O)c3ccco3)nc3ccccc32)cc1	1.32
O=C(c1cccs1)N1CCN(C(=O)N2CCOCC2)CC1	1.11
COc1ccccc1-n1c(CNC(=O)c2ccccc2)nnc1SCC(=O)Nc1nnc(C)s1	1.12
CCOc1ccccc1NC(=O)c1cc(S(=O)(=O)N2CCC3(CC2)OCCO3)ccc1F	1.05
CC(C)OC(=O)C(C#N)c1nc2ccccc2nc1N1CCN(Cc2ccccc2)CC1 (stereo not given)	1.82
O=S(=O)(c1cccc(S(=O)(=O)N2CCC(n3nnc4ccccc43)CC2)c1)N1CCCCC1	1.05
COCCCNC(=O)c1c(F)c(F)c(F)c(F)c1F	1.04
CCOC(=O)c1cc2ccccc2nc1C	1.08
Cc1ccccc1NC(=O)c1ccccc1	1.09

Compound	fluorescence fold increase
C=CCNc1nnc(SCC(=O)N2CCCCC2)c2ccccc12	2.26 (active)
O=C(CC1N=C2c3ccccc3N=C(SCc3ccccc3Cl)N2C1=O)NCc1ccco1 (stereo not given)	1.58
CCOC(=O)c1cnc2sccn2c1=O	3.33 (active)
COc1ccc(OCc2ccc(-c3nc4ccccc4c(=O)n3N)o2)cc1	1.1
COc1ccc2c(c1OC)C(=O)OC2c1c(O)nc(SC)n(-c2ccccc2)c1=O (stereo not given)	1.06
O=C(NCc1ccccn1)c1cc2ccccc2oc1=O	1.48
CN1C(=O)c2ccc(NC(=O)C3CCCCC3)cc2C1=O	4.96 (active)
Cc1ccc(S(=O)(=O)NCC(=O)N(CC(=O)NC2CCCCC2)Cc2ccco2)cc1	1
COc1ccc(CCNC(=O)c2cc(-c3ccc4c(c3)OCO4)on2)cc1OC	1.07
Cc1ccc(C(=O)CS(C)(=O)=O)cc1	1.35
COc1ccccc1N1CCN(C(=O)Cn2nnc(-c3cccs3)n2)CC1	1.07
O=C(CSc1nc2ncccc2[nH]1)Nc1ccc2c(c1)OCCO2	1.01
COC(=O)Cc1c(C)c2ccc(OCC(=O)NCc3ccc4c(c3)OCO4)cc2oc1=O	2.07 (active)
CCCNc1ncnc2sc(C)c(C)c12	1.15
CCCn1c(O)c(CN2CCCC(C)C2)c(C)c(C#N)c1=O (stereo not given)	1.26
O=C(CSc1nnnn1C1CCCC1)Nc1ccc2c(c1)OCCO2	1.11
COc1ccc(-n2c(SC)nc(O)cc2=O)cc1	1.1
O=C(c1ccccc1-c1ccccc1)N1CCOCC1	0.82
COc1cc(NC(=O)N2CCOCC2)cc(OC)c1	1.07
CC1CCCN(C(=O)c2ccc3c(c2)C(=O)N(CCC2=CCCCC2)C3=O)C1 (stereo not given)	1.04
Cc1ccc2cccc(S(=O)(=O)N3CCN(c4ccccc4F)CC3)c2n1	1.14
N#Cc1nc(COc2ccc(Cl)cc2)oc1N1CCCC1	1.02

Compound	fluorescence fold increase
CC1Cc2cc(/C(O)=C3\C(=O)C(=O)N(CCN4CCOCC4)C3c3ccccc3F)ccc2O1 (stereo not given)	1.11
CCOC(=O)N1CCC(NC(=O)CN2C(=O)COc3ccc(C(C)(C)C)cc32)CC1	1.02
Cc1ccc(C(=O)N2CCCCCC2)cc1Br	1.08
O=C(CCn1c(=S)[nH]c2ccccc2c1=O)NCCCN1CCCC1=O	0.98
Cc1ccc(Cn2ccc(NC(=O)c3cc(C(C)C)on3)n2)cc1	1.08
COCCCNC(=O)c1ccc2c(c1)ncn2-c1ccccc1OC	1.07
CCCOc1ccc2c3c(c(=O)oc2c1OCCC)CCC3	2.13 (active)
COc1ccc(OC)c(CNC(=O)CCc2nc(-c3cccs3)no2)c1	1.09
CCCCOCCCNC(=O)c1ccccc1OCC	1
Cc1ccc(S(=O)(=O)NCc2nc3ccccc3c(=O)n2N)cc1	1.1
CC(C)CNC(=O)C1CCCN(S(=O)(=O)c2ccc(-n3cnnn3)cc2)C1 (stereo not given)	1.07
COc1ccc2oc(=O)c(C(=O)O)cc2c1	3.98 (active)
O=C(c1ccco1)N1CCN(c2cccc(Cl)c2)CC1	1.03
OCc1n[nH]c(CO)n1	1.04
CC1(C)CC(=O)c2cc(OCC(=O)NCC3CCCO3)ccc2O1 (stereo not given)	5.06 (active)
CCOc1c(OC)cc(C2C(C#N)=C(N)Oc3n[nH]c(-c4ccncc4)c32)cc1OC (stereo not given)	1.13
O=C(CN1C(=O)C2C3C=CC(C3)C2C1=O)NCCc1ccccc1Cl (stereo not given)	1.05
Cc1ccc(S(=O)(=O)NC(C)C(=O)Nc2ccccc2C(=O)N2CCCC2)cc1 (stereo not given)	1.1
Cn1c(Cc2csc(N)n2)nnc1SC/C=C/c1ccccc1	1.1
O=C(Nc1cccc(NC(=O)N2CCN(c3ccccc3)CC2)c1)N1CCN(c2ccccc2)CC1	1.06
COc1ccc(-c2[nH]nc3c2C(c2ccncc2)C(C#N)=C(N)O3)cc1 (stereo not given)	1.04
